S-ASM inh: human S-ASM enzyme inhibition | Potency, µM (titrated, usually from 57.5 µM), inactives show top-dose activity change, negative = inhibition, actives largely listed as inhibitors | 340,000 compounds, 0.006% hits | placental ASM, HMU-PC fluorogenic substrate, 60 min
Target sequence (P17405 47-631 limits assumed): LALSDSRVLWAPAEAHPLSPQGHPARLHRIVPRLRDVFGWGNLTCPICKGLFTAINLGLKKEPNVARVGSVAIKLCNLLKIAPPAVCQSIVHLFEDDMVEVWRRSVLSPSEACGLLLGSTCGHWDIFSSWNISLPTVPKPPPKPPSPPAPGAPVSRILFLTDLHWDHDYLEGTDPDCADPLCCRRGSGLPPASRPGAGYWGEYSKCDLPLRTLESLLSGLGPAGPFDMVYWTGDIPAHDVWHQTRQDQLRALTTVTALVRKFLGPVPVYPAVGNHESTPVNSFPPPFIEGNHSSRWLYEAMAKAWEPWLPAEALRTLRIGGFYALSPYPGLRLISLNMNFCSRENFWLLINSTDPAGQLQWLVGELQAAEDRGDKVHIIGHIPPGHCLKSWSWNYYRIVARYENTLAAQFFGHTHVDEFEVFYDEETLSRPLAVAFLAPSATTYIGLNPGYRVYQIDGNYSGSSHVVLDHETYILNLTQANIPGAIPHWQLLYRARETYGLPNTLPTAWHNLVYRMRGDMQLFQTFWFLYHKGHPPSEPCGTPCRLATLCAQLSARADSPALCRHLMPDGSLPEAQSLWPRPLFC
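HMU-PC0 cleavage (9 uM final) by human placental ASM, 60 min at 37 °C following 10 min compound exposure at RT; stopped at pH 10, fluorescence Ex 386/Em 447 nm.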
Abeta yeast res: A-beta toxicity reversal in yeast; yeast expressing A-beta42, growth rescue, OD600, 48 h; response scale: 0% DMSO, 100% iron-clioquinol control; Potency, µM (series often up to 46.1 µM), most hits filed as activators; 410,000 compounds, 0.063% hits; AID 1347071; note: nearly all actives have a fitted effect of over 55% in size
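Yeast growth medium received pinned compounds, then yeast cells expressing toxic A-beta were added; plates incubated at 30 C for 48 hr. Growth read as absorbance at 600 nm, normalized to DMSO and equimolar FeCl3 plus clioquinol controls.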
Rango-impB inh: prevents formation of the Rango-importin beta complex. Potency, µM (series often up to 92.2 µM), inactives show at the top dose inhibition of complex formation. Q14974. Rango CFP/YFP FRET sensor + importin beta, 45 min. 340,000 compounds, 0.031% hits; calls by dose curve;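 note: 0% = DMSO wells and 100% = buffer wells lacking importin beta; nearly all actives have a fitted effect of over 15% in size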
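FRET biosensor (snurportin 1 IBB flanked by EYFP and cerulean), 50 nM, with compound 5 min, then 0.125 microM importin beta in PBS, 1 mM DTT, 0.02% Tween-20, 0.1% BSA. CFP/YFP ratio read after 45 min at room temperature; pre-read flags interference.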
TDP43 rescue: TDP-43 toxicity inhibition in yeast | Potency, µM (titrated, usually from 46.1 µM), inactives show top-dose growth rescue (activation), actives largely listed as activators | AID 652104 | TDP-43 expressing yeast growth rescue, BacTiter-Glo, 24 h | 410,000 compounds, 1.8% hits; note: % of control where 0% means no effect; nearly all actives have a fitted effect of over 50% in size
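Galactose-induced TDP-43 yeast, OD600=0.02, compound pinned; 24 hr, 30 deg C; BacTiter-Glo luminescence for growth. Inhibitors of TDP-43 toxicity read as activators.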
aSyn yeast inh: rescues yeast growth from alpha-synuclein toxicity; Yeast expressing alpha-synuclein, growth rescue, BacTiter-Glo, 24 h; Potency, µM (doses to about 46.1 µM), for the others: at the top dose growth rescue (activation), hits mostly activators; 370,000 compounds, 0.14% hits; note: % of control where 0% means no effect; nearly all actives have a fitted effect of over 65% in size
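Rescue of yeast growth: cells expressing toxic alpha-synuclein, induced in galactose at OD600 0.02, incubated with compound 24 h at 30 C. ATP luminescence quantified growth; inhibitors of toxicity appear as activators.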
Rango release inh: inhibitors of RanGTP-induced Rango-importin beta complex dissociation. Biochemical FRET Rango-importin beta, RanGTP-induced dissociation. Potency, µM (titrated, usually from 46.1 µM), for inactives: top-dose activity change, negative = inhibition. 340,000 compounds, 0.071% hits. O95149+P62826; calls by dose curve; note: % of control where 0% means no effect; nearly all actives have a fitted effect of over 45% in size
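Compounds preincubate 5 min with complex of recombinant Rango and importin beta in PBS with 1 mM DTT. Ran (0.6 uM) loaded with 2 mM GTP plus 0.2 uM RCC1 starts dissociation; FRET is recorded 45 min later.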
Starred values were filed as active, the others as inactive; i = inactive; ? = inconclusive; · = no result given; [ ] = remark or other dose. Hits are enriched below; roughly 2% of the tested compounds scored in any of these assays. Unless noted, calls come from the whole dose curve; as a rule, active = well fitted curve in the direction sought with a large enough effect; inconclusive = small, poorly fitted or top-dose-only effect, or another doubt; inactive = no such curve, though single readings can be large; an effect the other way counts as inactive or inconclusive. Potency is the fitted concentration of half-maximal effect.

SMILES | S-ASM inh | Abeta yeast res | Rango-impB inh | TDP43 rescue | aSyn yeast inh | Rango release inh
Cc1ccc(NC(=O)c2ccc(=O)n(Cc3ccccc3C)c2)c(C)c1 | · | i | · | 14.5% | -10.6% | ·
CC(=O)c1ccc(S(=O)(=O)Nc2ccc(-c3cn4c(C)csc4n3)cc2)cc1 | · | i | · | 5.0% | -0.6% | ·
CNc1ccc(C=O)cc1Cl | · | · | · | · | -3.3% | ·
CCOC(=O)c1ccc(NC(=O)Cn2ncc(Cl)c(Cl)c2=O)cc1 | -3.5% | i | -2.7% | -14.6%[0.397 µM] | 0.2% | 0.7%
Cc1ccccc1-c1csc(C(O)c2ccc(F)c(F)c2)n1 (stereo not given) | · | i | · | -17.4% | 23.5% | ·
NC(=O)C(=O)N/N=C/c1c2ccccc2cc2ccccc12 | -5.3% | i | 2.1% | -12.3% | 9.4% | 14.6µM*
Cc1ccc(NC(=O)CN2CCC(NC(=O)C3CCCCC3)CC2)c(Br)c1 | 4.1% | i | -1.3% | -6.5% | 0.1% | 16.5%
Cc1ccc2nc(N(Cc3cccnc3)C(=O)CCc3ccccc3)sc2c1 | · | i | · | ? | · | ·
COc1ccccc1OCC(=O)NCCSCc1ccccc1Cl | 2.0% | i | -2.5% | 21.2% | 2.7% | -7.1%
Cc1cccc(NC(=S)NC(=O)Cc2ccccc2)c1C | -7.6% | 7.94µM* | 2.8% | ? | 14.7% | 10.9%
CCC(=O)N1CCc2cc(Br)cc(S(=O)(=O)N3CCCC(C(=O)Nc4cccc(Cl)c4C)C3)c21 (stereo not given) | · | i | · | -12.3% | · | ·
CN(Cc1ccccc1)C(=O)c1oc(=O)c2ccccc2c1-c1ccccc1 | 0.5% | i | -3.9% | 14.1µM* | 4.7% | -0.4%
O=C(OCn1ncc(Cl)c(Cl)c1=O)c1ccc(C(F)(F)F)cc1 | -1.9% | i | 3.2% | 3.98µM* | -16.7% | -10.8%
Cc1cccc(N2CCN(S(=O)(=O)c3cccc4nonc34)CC2)c1C | -6.4% | i | 2.3% | 28.2µM* | 2.7% | 7.0%
CCOC(=O)c1c(CN2CCOCC2)n(-c2ccccc2)c2cc(Br)c(OC)cc12 | -17.4% | i | 5.5% | 15.8µM* | -2.0% | 0.1%
O=C(C[n+]1cccc2cc(Cl)ccc21)c1ccc2ccccc2c1 | · | · | · | · | 1.2% | ·
Cc1cccn2c(=O)cc(CSc3nnc(NC(=O)C(C)C)s3)nc12 | · | i | · | 9.0% | · | ·
COC(=O)c1ccc(OCC2c3cc(OC)c(OC)cc3CCN2C(=O)Cc2ccc(OC)cc2)cc1 (stereo not given) | · | i | · | 18.7% | -9.6% | ·
Clc1ccc(-c2cc3nc(NCc4cccc(Cl)c4)ccn3n2)cc1 | · | i | · | 35.5µM* | -41.7% | ·
Cc1cc(Cl)ccc1NS(=O)(=O)c1ccc2c(c1)CC(C)N2C(=O)C1CCC1 (stereo not given) | · | i | · | ? | · | ·
Cc1ccc(OCC(=O)Nc2cc(Cl)ccc2-n2cncn2)c(C)c1 | · | i | · | 12.6µM* | 5.9% | ·
C=C(C)CNC(=S)N/N=C/C1=CCC2CC1C2(C)C (stereo not given) | -2.6% | i | -0.8% | 17.8µM* | -12.6% | 8.7%
Cc1ccc(SCc2nc(-c3cccnc3)no2)cc1 | -1.8% | i | 2.4% | 17.8µM* | 5.4% | -16.9%
CCN(CCCN(C)C)c1ccc(/C=C/c2ccnc3ccccc23)cc1 | · | · | · | · | 2.1% | ·
CCOc1ccc(C(=O)NCC(=O)OCc2c(F)cccc2Cl)cc1 | -1.7% | i | -0.1% | 22.4µM* | 1.3% | -3.7%
SMILES | S-ASM inh | Abeta yeast res | Rango-impB inh | TDP43 rescue | aSyn yeast inh | Rango release inh
COC(=O)c1ccc(C2Nc3c(C)cccc3-c3cc(C)nn32)cc1 (stereo not given) | · | i | · | 12.6µM* | · | ·
O=S(=O)(Nc1nc2ccccc2nc1Cl)c1ccccc1 | 26.5% | i | -0.9% | 35.5µM* | 1.4% | -3.1%
CCOc1cccc2sc(N3CCN(C(=O)c4ccco4)CC3)nc12 | · | i | · | ? | · | ·
COc1cc(F)ccc1-c1csc(C(O)c2ccc(F)c(F)c2)n1 (stereo not given) | · | i | · | -36.8% | -0.4% | ·
CC(=O)Nc1ccc(-c2nnc3n(Cc4ccc(C)cc4)c(=O)c4ccccc4n23)cc1 | · | i | · | 6.2% | · | ·
O=S(=O)(NCC(c1ccco1)N1CCc2ccccc21)c1ccccc1 (stereo not given) | -6.9% | i | -2.4% | 22.4µM* | 9.7% | -5.5%
N/C(=N\OC(=O)CSc1ccccc1)c1cccc([N+](=O)[O-])c1 | -2.8% | i | 3.6% | 20µM* | -0.8% | -6.9%
Cc1cc(C(F)(F)F)nn1-c1nc(-c2ccccc2)cc(C(F)(F)F)n1 | · | i | · | 16.8% | · | ·
CSc1nc(C)cc(C)c1S(=O)(=O)c1ccccc1C | -3.2% | ? | ? | 11.2µM* | -0.1% | -5.7%
CC1CCc2onc(C(=O)N3CCN(c4cccc(C(F)(F)F)c4)CC3)c2C1 (stereo not given) | · | i | · | 10.0% | · | ·
Cc1ccc(Nc2nc(C)nc(N)c2S(=O)(=O)c2ccccc2)cc1 | · | i | · | 7.4% | 0.9% | ·
Cc1sc(-c2cc3ccccc3oc2=O)nc1-c1ccc(Cl)cc1 | · | i | · | 11.5% | · | ·
Cc1ccc(NC2=C(Cl)C(=O)OC2OC(=O)c2ccc(C)cc2)cc1 (stereo not given) | -15.9% | i | -1.7% | 12.6µM* | -0.1% | -3.8%
COc1ccccc1CNC(=O)COc1ccc(Br)c(C)c1 | -2.9% | i | 1.6% | 17.8µM* | 15.1% | -5.3%
Cc1c(/C=C2\SC(=O)N(CC(=O)Nc3ccc4c(c3)OCO4)C2=O)c2ccccc2n1C | -6.9% | i | ? | -11.5% | 2.0% | 25.9µM*[inhibitor]
Cc1nn(C)c2c1c(-c1ccccc1)cc(=O)n2C(C)C(=O)NCCc1ccc(Cl)cc1 (stereo not given) | · | i | · | 22.4µM* | · | ·
CCC(=O)N1CCc2cc(CNS(=O)(=O)c3cc(OC)ccc3OC)ccc21 | · | i | · | 5.6% | 0.1% | ·
Cc1ccccc1-c1nc(-c2cccnc2)no1 | 1.2% | i | -4.6% | 14.1µM* | -0.1% | 5.6%
COc1cc2c(cc1OC)C(COc1ccccc1OC)N(C(=O)c1ccccc1OC)CC2 (stereo not given) | · | i | · | 22.7% | 0.2% | ·
COC(=O)CNc1nc(Cl)nc(NC2CCCCC2)n1 | -2.4% | i | -0.6% | 12.0% | -7.0% | -2.3%

Bioassay records (PubChem BioAssay)
